Laboratory results reported in PubChem BioAssay (NCATS).
Records with an inconclusive call do not appear. Calls of active or inactive are those of the source. Calls come from the whole dose curve; as a rule, active = well fitted curve in the direction sought with a large enough effect; inconclusive = small, poorly fitted or top-dose-only effect, or another doubt; inactive = no such curve, though single readings can be large; an effect the other way counts as inactive or inconclusive.

How the values were obtained:
CRL-7250 = normal cell line; test: Cytotoxic Profiling of Annotated Libraries Using Quantitative High-Throughput Screening (AID 1296008); conditions: Five cell lines viability, CellTiter-Glo ATP luminescence, 48-72 h; max response: active compounds read low; note: nearly all actives have a fitted effect of over 60% in size; for max response: % is set by controls: 0 for no effect and ±100 for the full control effect
Method in brief: (§1)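 Cytotoxicity was measured as CellTiter-Glo ATP luminescence, read after 10 min at room temperature. Compound treatment of the cells lasted 48 or 72 hr at 37 degrees Celsius in a qHTS format.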

HEK293 = test: as above; conditions: Five cell lines viability, CellTiter-Glo ATP luminescence, 48-72 h; max response: active compounds read low
Method in brief: as §1

HaCat = test: as above; conditions: Five cell lines viability, CellTiter-Glo ATP luminescence, 48-72 h; max response: active compounds read low
Method in brief: as §1

KB-3-1 = test: as above; conditions: Five cell lines viability, CellTiter-Glo ATP luminescence, 48-72 h; max response: active compounds read low
Method in brief: as §1

NIH3T3 [1] = test: as above; conditions: Five cell lines viability, CellTiter-Glo ATP luminescence, 48-72 h; max response: active compounds read low
Method in brief: as §1

NIH3T3 [2] = test: qHTS assay to identify novel small-molecules to repurpose for Merkel cell carcinoma treatment (AID 1296009); conditions: MCC and control cell lines, CellTiter-Glo viability, 72 h; at 44.8 µM (top of the series) unless noted; note: nearly all actives have a fitted effect of over 60% in size
Method in brief: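 After compound transfer in DMSO, plates were kept 72 hr at 37 degree celsius. Luminescent ATP signal from CellTiter-Glo served as viability measure, normalized against DMSO and no-cell controls.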

C33A = test: Primary qHTS to identify gynecologic anti-cancer compounds using libraries of approved drugs and bioactive compounds (AID 1345084); conditions: Gynecologic cancer cell panel viability, ATPlite luminescence, 48 h; series mostly up to 57.5 µM; note: % is set by controls: 0 for no effect and ±100 for the full control effect; nearly all actives have a fitted effect of over 55% in size
Method in brief: (§2)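 Measured: luminescence after ATPlite addition (15 min, RT). Exposure: 48 h, 37 C, 5% CO2.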

CAOV3 = test: as above; conditions: Gynecologic cancer cell panel viability, ATPlite luminescence, 48 h; series mostly up to 57.5 µM
Method in brief: as §2

CASKI = test: as above; conditions: Gynecologic cancer cell panel viability, ATPlite luminescence, 48 h; series mostly up to 57.5 µM
Method in brief: as §2

Es-2 = test: as above; conditions: Gynecologic cancer cell panel viability, ATPlite luminescence, 48 h; series mostly up to 57.5 µM
Method in brief: as §2

HeLa = test: as above; conditions: Gynecologic cancer cell panel viability, ATPlite luminescence, 48 h; series mostly up to 57.5 µM
Method in brief: as §2

Hek293T = test: as above; conditions: Gynecologic cancer cell panel viability, ATPlite luminescence, 48 h, control line for the selectivity index; series mostly up to 57.5 µM
Method in brief: as §2

JEG-3 = test: as above; conditions: Gynecologic cancer cell panel viability, ATPlite luminescence, 48 h; series mostly up to 57.5 µM
Method in brief: as §2

C=CCC1=C[C@]2(OC)[C@H](C)[C@@H](c3ccc(OC)c(OC)c3)O[C@]2(OC)CC1=O
inactive: max response (CRL-7250) 4.13% | max response (HEK293) -10.4% | max response (HaCat) -0.368% | outcome (KB-3-1) | outcome (NIH3T3 [1]) | outcome (NIH3T3 [2]) | Potency (C33A) | Potency (CAOV3) | outcome (CASKI) | Potency (Es-2) | Potency (HeLa) | Potency (Hek293T) | Potency (JEG-3)

O=C(N[C@H](Cc1ccccc1)C(=O)O)c1sc2cc(F)ccc2c1Cl
inactive: max response (CRL-7250) 2.45% | max response (HEK293) -2.83% | max response (HaCat) -0.292% | outcome (KB-3-1) | outcome (NIH3T3 [1]) | outcome (NIH3T3 [2]) | Potency (C33A) | Potency (CAOV3) | outcome (CASKI) | Potency (Es-2) | Potency (HeLa) | Potency (Hek293T) | Potency (JEG-3)

CC(C)(CC(=O)N1CCCC1)NCC(=O)N1C[C@@H](F)C[C@H]1C#N
inactive: max response (CRL-7250) -2.43% | max response (HEK293) -0.937% | max response (HaCat) -28% | max response (KB-3-1) 1.01% | outcome (NIH3T3 [1]) | outcome (NIH3T3 [2]) | Potency (C33A) | Potency (CAOV3) | outcome (CASKI) | Potency (Es-2) | Potency (HeLa) | Potency (Hek293T) | Potency (JEG-3)

Cc1ccc(Cl)cc1N(CC(=O)Nc1c(F)cccc1F)S(C)(=O)=O
inactive: max response (CRL-7250) -3.38% | max response (HEK293) -7.88% | max response (HaCat) -2.84% | max response (KB-3-1) 5.59% | outcome (NIH3T3 [1]) | outcome (NIH3T3 [2]) | Potency (C33A) | Potency (CAOV3) | outcome (CASKI) | Potency (Es-2) | Potency (HeLa) | Potency (Hek293T) | Potency (JEG-3)

C=C1CCC2C(C)(C)CC(O)CC2(C)C1CCC(C)CCOC(=O)CCC(=O)O (centres undefined)
inactive: max response (CRL-7250) -28.7% | max response (HEK293) -12.9% | max response (HaCat) -1.5% | max response (KB-3-1) -6.16% | outcome (NIH3T3 [1]) | outcome (NIH3T3 [2]) inactive [at 17.4 µM] | Potency (C33A) | Potency (CAOV3) | outcome (CASKI) | Potency (Es-2) | Potency (HeLa) | Potency (Hek293T) | Potency (JEG-3)

COc1cc([C@@H](O[C@@H]2O[C@H](CO)[C@@H](O)[C@H](O)[C@H]2O)[C@@H]2CO[C@H](c3ccc(O)c(OC)c3)[C@H]2CO)ccc1O
inactive: outcome (CRL-7250) | max response (HEK293) 2.55% | max response (HaCat) 0.823% | max response (KB-3-1) -3.03% | outcome (NIH3T3 [1]) | outcome (NIH3T3 [2]) inactive [at 17.4 µM] | Potency (C33A) | Potency (CAOV3) | outcome (CASKI) | Potency (Es-2) | Potency (HeLa) | Potency (Hek293T) | Potency (JEG-3)

C[C@@H]1C[C@H]2OC(=O)[C@@]3(C)CCC[C@](C)(C23)[C@@]1(O)CCC1=CC(=O)OC1O (some centres undefined)
inactive: outcome (CRL-7250) | max response (HEK293) -8.41% | max response (HaCat) 3.15% | outcome (KB-3-1) | outcome (NIH3T3 [1]) | outcome (NIH3T3 [2]) | Potency (C33A) | Potency (CAOV3) | outcome (CASKI) | Potency (Es-2) | Potency (HeLa) | Potency (Hek293T) | Potency (JEG-3)

C=C1C(OC(C)=O)CCC2(C)CC3(O)OC(=O)C(C)=C3CC12 (centres undefined)
inactive: outcome (CRL-7250) | max response (HEK293) -4.29% | max response (HaCat) -1.9% | outcome (KB-3-1) | outcome (NIH3T3 [1]) | outcome (NIH3T3 [2]) | Potency (C33A) | Potency (CAOV3) | outcome (CASKI) | Potency (Es-2) | Potency (HeLa) | Potency (Hek293T) | Potency (JEG-3)

CC(=O)O[C@@H]1C(=O)C(C)=C(CCC(C)CC(=O)O)[C@@]2(C)CCCC(C)(C)C12 (some centres undefined)
inactive: outcome (CRL-7250) | max response (HEK293) 0.534% | max response (HaCat) -6.8% | max response (KB-3-1) -5.14% | outcome (NIH3T3 [1]) | outcome (NIH3T3 [2]) | Potency (C33A) | Potency (CAOV3) | outcome (CASKI) | Potency (Es-2) | Potency (HeLa) | Potency (Hek293T) | Potency (JEG-3)

CC(C)=CC1C[C@](C)(O)[C@@H]2[C@H]3CCC4[C@@]5(C)CC[C@H](O[C@@H]6OC[C@H](O)[C@H](O[C@@H]7O[C@H](CO[C@@H]8O[C@H](CO)[C@@H](O)[C@H](O)[C@H]8O)[C@@H](O)[C@H](O)[C@H]7O)[C@H]6O[C@@H]6O[C@@H](C)[C@H](O)[C@@H](O)[C@H]6O)C(C)(C)[C@@H]5CC[C@@]4(C)[C@@]34CO[C@@]2(C4)O1 (some centres undefined)
inactive: max response (CRL-7250) -1.09% | max response (HEK293) -3.55% | max response (HaCat) 4.88% | outcome (KB-3-1) | outcome (NIH3T3 [1]) | outcome (NIH3T3 [2]) inactive [at 9.27 µM] | activity change, negative = cytotoxicity (C33A) 25.2% [at 11.6 µM] | activity change, negative = cytotoxicity (CAOV3) 4.48% [at 11.6 µM] | activity change, negative = cytotoxicity (CASKI) 12.3% [at 11.6 µM] | activity change, negative = cytotoxicity (Es-2) 11.4% [at 11.6 µM] | activity change, negative = cytotoxicity (HeLa) 6.98% [at 11.6 µM] | activity change, negative = cytotoxicity (Hek293T) -1.62% [at 11.6 µM] | activity change, negative = cytotoxicity (JEG-3) 8.28% [at 11.6 µM]

C[C@H]1[C@H](C)CC[C@]2(C(=O)O)CC[C@]3(C)C(=CCC4[C@@]5(C)C[C@@H](O)[C@H](O)C(C)(C)C5CC[C@]43C)[C@H]12 (some centres undefined)
inactive: outcome (CRL-7250) | max response (HEK293) 3.03% | max response (HaCat) -6.87% | max response (KB-3-1) -2.55% | outcome (NIH3T3 [1]) | outcome (NIH3T3 [2]) inactive [at 17.4 µM] | Potency (C33A) | Potency (CAOV3) | outcome (CASKI) | Potency (Es-2) | Potency (HeLa) | Potency (Hek293T) | Potency (JEG-3)

C=C(C(=O)O)[C@@H]1CC[C@H](C)[C@@H]2CC(=O)C(C)=C2C1
inactive: outcome (CRL-7250) | max response (HEK293) 3.15% | max response (HaCat) -2.91% | max response (KB-3-1) 3.54% | outcome (NIH3T3 [1]) | outcome (NIH3T3 [2]) | Potency (C33A) | Potency (CAOV3) | outcome (CASKI) | Potency (Es-2) | Potency (HeLa) | Potency (Hek293T) | Potency (JEG-3)

CC1=C2CC(=O)C(C)CC/C=C(\C)CC2(O)OC1=O (centres undefined)
inactive: max response (CRL-7250) -4.8% | max response (HEK293) 0.476% | max response (HaCat) 2.42% | max response (KB-3-1) 3.81% | outcome (NIH3T3 [1]) | outcome (NIH3T3 [2]) | Potency (C33A) | Potency (CAOV3) | outcome (CASKI) | Potency (Es-2) | Potency (HeLa) | Potency (Hek293T) | Potency (JEG-3)
